Hit rate of the full screen: of about 63,000 compounds, about 1,100 (1.7%) were called active. The full list was thinned out, with actives kept by preference. Results with a measured potency or affinity are listed apart. Values without a mark were called inactive.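 The calls were made as follows: active = compounds whose percent cytotoxicity in the single-dose primary screen, scaled between solvent and toxic-drug controls, exceeds 50; inactive = the rest.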
Experiment: cytotoxicity in KRAS-transformed pancreatic duct cells, primary screen, cell-based, fluorescence, HTS (AID 431);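 also: 0% = DMSO solvent wells and 100% = doxorubicin-treated wells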
Conditions: HPDE-C7K KRASV12 cells, Alamar Blue viability, 48 h; at 10 µM; hits give high values

| SMILES | cytotoxicity |
| --- | --- |
| COCCn1c(SCC(=O)N2CCCCC2)nc2ccccc2c1=O | 4.9% |
| On1cnnc1-c1ccccc1 | -12.7% |
| Cc1cc(-n2c(SCCC#N)nnc2-c2cccnc2)ccc1Cl | -9.6% |
| CC1(C)Cc2c(c(N3CCCC3)nc3sc4c(N5CCN(CCO)CC5)ncnc4c23)CO1 | 67.8% (active) |
| O=C(CSc1nc(Nc2ccccc2)nc(N2CCOCC2)n1)N1CCCC1 | 5.4% |
| CCCCC(=O)c1c(O)c2ccccc2oc1=O | 17.2% |
| Cc1nnc(NC(=O)CSc2nnc(CNC(=O)c3ccccc3)n2-c2ccccc2)s1 | -0.6% |
| O=C(COc1cc(=O)n2c(n1)SCCC2)c1ccccc1 | -1.2% |
| COc1cc(O)c(NC(C)=O)c2nonc12 | 1.5% |
| Cc1ccc2cccc(OCC(=O)NCc3ccco3)c2n1 | -8.8% |
| CCOC(=O)c1c(C)[nH]c(C(=O)CN2C(=O)NC(C)(c3ccc(C)cc3)C2=O)c1C (configuration not stated) | 29.2% |
| O=S(=O)(c1ccc2ccccc2c1)N(CC(O)CN1CCOCC1)c1ccccc1 (configuration not stated) | -11.1% |
| CCOC(=O)c1cccc(NC(=O)CSc2nc3ccccc3c(=O)n2CC)c1 | -11.5% |
| Cn1c(NCCCO)nc2c(c1=O)C1(CCCCC1)Cc1ccccc1-2 | 51.9% (active) |
| CCOc1ccc(NC(=O)Cn2nnc(-c3ccccc3NC(=O)CC)n2)cc1 | 5.1% |
| CC1CCCN(CCCNC(=O)c2coc3nc4ccccc4nc23)C1 (configuration not stated) | 9.2% |
| CNCCCN1c2ccccc2CCc2ccccc21 | 17.5% |
| CC1(C)CC(=O)C2=C(C1)Oc1ncn(CCCn3ccnc3)c(=N)c1C2c1ccccc1 (configuration not stated) | 9.8% |
| CCC(=O)Nc1ccc(NC(=O)c2ccco2)cc1 | -4% |
| COc1cccc(-c2nnn(CC(=O)NC3CCCC3)n2)c1OC | 3.1% |
| CCOC(=O)CN(C(=O)CSc1nnc(-c2ccc(OC)c(OC)c2)o1)c1ccc(F)cc1 | -21.9% |
| CCOC(=O)c1ccc(N2C(=O)CC(Sc3nnc(C)s3)C2=O)cc1 (configuration not stated) | -5.1% |
| COC(=O)C1=C(C)NC(=O)CC1c1cccc(Cl)c1Cl (configuration not stated) | -0.8% |
| Nc1nc(SCC(=O)N2CCCc3ccccc32)[nH]c(=O)c1-c1ccccc1 | 2.5% |
| O=C(OCCCc1ccncc1)c1ccc(S(=O)(=O)N2CCOCC2)cc1 | -10.8% |

| SMILES | cytotoxicity |
| --- | --- |
| Cc1cccc(-n2ncc3c(NCc4ccco4)ncnc32)c1 | 69.2% (active) |
| CCOC(=O)N1CCC(NC(=O)Cn2c3c(c(-c4ccccc4Cl)cc2=O)CCC3)CC1 | 4.9% |
| COc1cccc(Oc2nnnn2-c2ccccc2)c1 | -16.1% |
| COc1cccc(C(=O)N(CN2CCCC2=O)c2cccc(Cl)c2)c1 | -17.4% |
| COc1ccccc1NC(=O)C1=C(C)NC(SCC(=O)c2ccc(C)cc2)=C(C#N)C1c1ccco1 (configuration not stated) | 38.3% |
| COc1ccc(OC)c(NC(=O)CSc2nnc(CNC(=O)COc3ccc(Cl)cc3)o2)c1 | -3% |
| Cc1ccccc1C(=O)Nc1nnc(-c2ccc(F)cc2)o1 | 10.5% |
| COc1cc(-c2nnc(-c3cccs3)o2)cc(OC)c1OC | -28.7% |
| CC1CCc2nn(CC(=O)N3CCCCCC3)cc2C1 (configuration not stated) | 2.2% |
| COc1ccc(C2c3c(-c4cc(Cl)c(C)cc4O)n[nH]c3C(=O)N2Cc2cccnc2)cc1OC (configuration not stated) | 14.2% |
| CN(C)c1oc(-c2ccc(OCc3ccccc3)cc2)nc1C#N | -8.5% |
| CCN(CC)CCCOc1nc(C)nc2c1oc1ccccc12 | 9.8% |
| CCN(C(=O)c1ccc(C(C)(C)C)cc1)c1nnc(Cn2nnc3ccccc32)s1 | 88.4% (active) |
| CC1(C)C(=O)Nc2ccccc2N1C(=O)CN1C(=O)c2ccccc2C1=O | -3.5% |
| OCCNCC(O)Cn1ccc2ccccc21 (configuration not stated) | -4.4% |
| COc1ccc2nc3c(cc2c1)c(NC(=O)c1cccs1)nn3CC(C)C | 52.8% (active) |
| Clc1ccccc1-c1nnc2sc(-c3ccncc3)nn12 | 3.4% |
| COC(=O)c1ccc(Cl)c(NS(=O)(=O)c2ccc3c(c2)OCCO3)c1 | 63.6% (active) |
| O=C(Cc1ccc(Cl)cc1)Nc1ccc(N2CCN(C(=O)c3ccco3)CC2)c(Cl)c1 | 21.6% |
| CCOc1ccc(OCc2ccc(C(=O)O)o2)cc1 | -2.9% |
| COc1ccc(N2C(=O)C3CCCN3C2c2ccccc2OC)cc1 (configuration not stated) | -10% |
| Cc1nnc2n(Cc3ccccc3)c(=O)c3c4c(sc3n12)CN(Cc1ccccc1)CC4 | 1.6% |
| CCn1c2ccccc2c2cc(C3C(C#N)=C(C)NC(C)=C3C#N)ccc21 | 7.6% |
| Cn1c(=O)n(CC(=O)OCc2ccccc2)c(=O)c2c1nc1n2CCCN1C1CCCCC1 | 0.1% |
| Cc1ccc(S(=O)(=O)N2CCN(S(=O)(=O)N3CCCCC3)CC2)c(C)c1 | 6.6% |

| SMILES | cytotoxicity |
| --- | --- |
| Cn1c(NCCO)nc2c(c1=O)C1(CCCCC1)Cc1ccccc1-2 | 10.5% |
| COc1ccccc1N1CCN(C(=O)c2ccc(NC(C)=O)cc2)CC1 | -1.4% |
| COCCNC(=O)c1ccccc1-c1ccccc1C(=O)O | 7.4% |
| N#CC1=C2SCN(c3ccccc3)CN2C(=O)CC1c1cccs1 (configuration not stated) | 2.6% |
| CCOc1ccc2nc(-c3ccccc3)[nH]c2c1 | 57.3% (active) |
| CC1(C)Cc2c(c(N3CCOCC3)nc3snc(Br)c23)CO1 | -11% |
| N#CCCC12CCCCC1=Nc1ccccc12 (configuration not stated) | -11.5% |
| CC(C)(C)c1cc(NC(=O)c2cccnc2)no1 | -7.8% |
| COc1cc(-c2nnc3n2N=C(c2ccccc2)CS3)cc(OC)c1OC | 63.5% (active) |
| O=c1[nH]nc2c3ccccc3cnn12 | -22% |
| CC(C)=C1C2C=CC1C(C(=O)Nc1cc(C)ccc1C)C2C(=O)O (configuration not stated) | -14.9% |
| COc1ccc(-c2cc(C(=O)Nc3ccccc3SC)no2)cc1OC | 1.4% |
| CCOc1ccc(-c2n[nH]c(C)c2Oc2ccccc2OC)c(O)c1 | 2.5% |
| COC(=O)c1ccccc1NC(=O)Cn1c(-c2nonc2N)nc2ccccc21 | 41.3% |
| Cc1noc(C)c1S(=O)(=O)N(CC(=O)Nc1ccc2c(c1)OCO2)c1ccc(C(C)C)cc1 | -3.1% |
| Clc1ccc(C2=Nn3c(nnc3-c3n[nH]c4c3CCC4)SC2)cc1 | 25.9% |
| Cc1cc(N2C(=O)C(=O)/C(=C(/O)c3ccccc3)C2c2cccc(Br)c2)no1 (configuration not stated) | 0.9% |
| Cc1oc(-c2ccc(Cl)cc2)nc1CN1CCC(C(=O)N2CCN(c3ccccn3)CC2)CC1 | 8% |
| Cc1oc(-c2cccs2)nc1CS(=O)CC(=O)NCCCOC(C)C (configuration not stated) | -12.2% |
| CCCCC(=O)Nc1ccc(C(=O)NCc2ccncc2)cc1 | -7.4% |
| CCOC(=O)c1c(C)n(CC(O)c2ccccc2)c2ccc(O)cc12 (configuration not stated) | -7.5% |
| Cc1ccc(-c2cc(-c3ccc(Cl)cc3)c(C#N)c(N)n2)o1 | 74.2% (active) |
| CSc1ccccc1NC(=O)c1cnccn1 | -5.1% |
| Cc1cc(C(=O)Oc2ccccc2C(=O)O)c(C)o1 | -8% |
| CC(=O)Nc1cc2c(cc1C(=O)C(C)C)OCCO2 | -0.7% |

| SMILES | cytotoxicity |
| --- | --- |
| O=C(/C=C/Nc1cccc(O)c1)c1ccccc1 | 15% |
| Cc1nc2ccc(NC(=O)N3CCOCC3)cc2s1 | -19.1% |
| O=C(O)c1ccc(CS(=O)(=O)c2cccc(C(F)(F)F)c2)o1 | 0.8% |
| CCOC(=O)Cn1c(CN2CC(C)OC(C)C2)nc2c1c(=O)n(C)c(=O)n2C (configuration not stated) | -2.5% |
| O=C(Nc1ccc(N2CCOCC2)cc1)c1ccc2nc(-c3ccco3)c(-c3ccco3)nc2c1 | -26.4% |
| Cc1ccc(C(C)C)cc1S(=O)(=O)NCc1cccnc1 | 0.8% |
| Cc1c(NC(=O)Nc2ccc(Cl)cc2)c(=O)n(-c2ccccc2)n1C | -17% |
| COC(=O)c1ccc(CN(c2ccc(C)cc2)S(=O)(=O)c2ccc3c(c2)OCCO3)o1 | 7.1% |
| O=C(c1cccs1)N1CCC(c2nc3c(nnn3Cc3ccccc3)c(=O)[nH]2)CC1 | -36% |
| c1ccc2c(c1)[nH]c1c(N3CCOCC3)ncnc12 | -3.2% |
| COC(=O)CSc1nnc(CCc2nc3ccccc3[nH]2)n1C | -3.8% |
| Cc1ccccc1Cn1ccc(NC(=O)c2cc3nc(-c4ccco4)cc(C(F)(F)F)n3n2)n1 | 61.3% (active) |
| C/C=C/Cn1c(SCc2ccc(C)cc2)nc2c1c(=O)[nH]c(=O)n2C | 57.9% (active) |
| COC(=O)C1CCN(C(=O)COC(=O)Cc2c[nH]c3ccccc23)CC1 | 2.5% |
| CC(Oc1ccc(Cl)cc1Cl)c1nc(-c2ccc(NC(=O)c3cccnc3)cc2)no1 (configuration not stated) | 59.3% (active) |
| C=C(C)Cn1c(Sc2nc3ccccc3[nH]2)nc2c1c(=O)[nH]c(=O)n2C | 21.2% |
| CCOC(=O)C(CCSC)NC(=O)CN (configuration not stated) | -9.8% |
| C=CCn1c2ccccc2c2nnc(SCN3C(=O)c4ccccc4C3=O)nc21 | 7.6% |
| C=CCNC(=O)c1c(N)n(-c2ccc3c(c2)OCO3)c2nc3ccccc3nc12 | -6.4% |
| Cc1ccc(-c2cc(-c3ccccc3)c(C#N)c(N)n2)o1 | 10.2% |
| Cc1cccc(C)c1OCC(=O)Nc1cccc(NC(=O)c2ccco2)c1 | 2.8% |
| COc1ccc2c(c1)Cc1sc(NC(=O)c3cccs3)nc1-2 | -6.8% |

Reference: PubChem BioAssay AID431 (Sanford-Burnham Center for Chemical Genomics, 2006)
